Reference: PubChem BioAssay
Calls of active or inactive are those of the source.

Columns and labels:
[1] = system: Plasmodium falciparum Sir2 (PF13_0152, Sir2A); experiment: pfSir2 binders on small-molecule microarrays, primary screen, biochemical, small-molecule microarray, 635 nm fluorescence (AID 1098); details: small-molecule microarray binding, fluorescence 635 nm; higher = more signal;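 note: score merges spot fluorescence intensity with its signal-to-noise ratio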
[2] = small-molecule microarray binders of probe aDKK1, primary screen, biochemical, biotinylated probe, 635/667 nm fluorescence (AID 1099); details: higher = more signal;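 note: score merges 667nm spot fluorescence with signal to noise across triplicate slides; reference of the scale not given here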
[3] = small-molecule microarray binders of probe aCHRDL2, primary screen, biochemical, biotinylated probe, 635/667 nm fluorescence (AID 1100); details: higher = more signal
[4] = splicing luciferase reporter signal modulators, primary screen, spliceosome inhibition project, cell-based, HEK293, splice +/- reporter (AID 1101); details: luminescence, 24 h, higher = more signal, called active from +8 up or from −8 down;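 note: HEK293 cells carrying a splicing-competent luciferase reporter gene; test concentration not given here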
[5] = target: Fibroblast growth factor 10 (Homo sapiens) (UniProt O15520); experiment: FGF10 binders on small-molecule microarrays, primary screen, biochemical, small-molecule microarray, 635 nm fluorescence (AID 1102); details: FGF10 binding, fluorescence 635 nm, higher = more signal
Chain of Fibroblast growth factor 10 (Homo sapiens) (O15520 whole entry, looked up): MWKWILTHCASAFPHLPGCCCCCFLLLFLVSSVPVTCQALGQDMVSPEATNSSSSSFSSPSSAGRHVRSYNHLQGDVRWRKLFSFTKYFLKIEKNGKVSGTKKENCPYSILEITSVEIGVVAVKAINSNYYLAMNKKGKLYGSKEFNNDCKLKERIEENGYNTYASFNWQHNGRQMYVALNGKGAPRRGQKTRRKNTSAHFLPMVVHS

[6] = system: glycogen synthase kinase-3 (GSK3A per assay name; protocol says GSK3B); experiment: GSK3 binders on small-molecule microarrays, primary screen, biochemical, small-molecule microarray, 635 nm fluorescence, GSK3A (AID 1103); details: small-molecule microarray binding, fluorescence 635 nm; higher = more signal; note: the record names both GSK3A and GSK3B
[7] = target: Epidermal growth factor receptor (Homo sapiens) (UniProt P00533); experiment: EGFR binders on small-molecule microarrays, primary screen, biochemical, small-molecule microarray, 635 nm fluorescence (AID 1104); details: EGFR binding, higher = more signal;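 note: score merges 667 nm emission intensity with spot signal to noise over triplicate slides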
Chain of Epidermal growth factor receptor (Homo sapiens) (P00533 whole entry, looked up): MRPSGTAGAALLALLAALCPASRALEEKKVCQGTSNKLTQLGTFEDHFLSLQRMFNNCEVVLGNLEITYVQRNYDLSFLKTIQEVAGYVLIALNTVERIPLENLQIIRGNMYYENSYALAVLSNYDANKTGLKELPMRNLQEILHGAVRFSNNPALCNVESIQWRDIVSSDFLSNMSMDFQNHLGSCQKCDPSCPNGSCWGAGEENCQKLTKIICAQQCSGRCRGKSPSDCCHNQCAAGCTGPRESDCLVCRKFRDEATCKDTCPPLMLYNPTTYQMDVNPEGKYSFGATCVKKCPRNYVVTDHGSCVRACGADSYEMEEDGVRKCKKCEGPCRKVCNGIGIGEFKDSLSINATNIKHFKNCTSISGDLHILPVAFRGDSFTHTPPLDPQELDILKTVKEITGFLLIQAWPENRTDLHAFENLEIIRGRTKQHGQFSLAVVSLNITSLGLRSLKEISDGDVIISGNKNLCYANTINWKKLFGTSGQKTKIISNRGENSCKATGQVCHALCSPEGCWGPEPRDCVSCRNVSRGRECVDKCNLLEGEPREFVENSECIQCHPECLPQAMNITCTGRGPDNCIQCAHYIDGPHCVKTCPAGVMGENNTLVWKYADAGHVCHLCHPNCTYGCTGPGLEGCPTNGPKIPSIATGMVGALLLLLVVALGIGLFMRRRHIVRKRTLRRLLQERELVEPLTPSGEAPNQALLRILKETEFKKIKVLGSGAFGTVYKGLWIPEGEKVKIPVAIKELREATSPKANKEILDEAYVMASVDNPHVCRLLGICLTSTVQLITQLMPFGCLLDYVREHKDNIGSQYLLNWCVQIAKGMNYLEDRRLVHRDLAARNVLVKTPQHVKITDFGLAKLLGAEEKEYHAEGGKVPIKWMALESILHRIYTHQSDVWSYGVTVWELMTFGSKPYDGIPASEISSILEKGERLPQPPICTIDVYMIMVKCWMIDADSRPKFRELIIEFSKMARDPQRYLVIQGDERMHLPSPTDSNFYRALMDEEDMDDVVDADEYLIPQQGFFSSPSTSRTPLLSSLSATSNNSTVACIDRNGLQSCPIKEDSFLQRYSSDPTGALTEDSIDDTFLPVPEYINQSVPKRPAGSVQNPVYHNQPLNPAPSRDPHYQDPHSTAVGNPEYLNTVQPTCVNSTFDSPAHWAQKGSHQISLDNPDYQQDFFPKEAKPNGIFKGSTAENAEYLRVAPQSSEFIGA

[8] = target: Follistatin-related protein 3 (Homo sapiens) (UniProt O95633); experiment: FSTL3 binders on small-molecule microarrays, primary screen, biochemical, small-molecule microarray, 635 nm fluorescence (AID 1105); details: FSTL3 binding, higher = more signal;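 note: score merges emission near 667 nm and signal to noise per printed spot across three slides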
Chain of Follistatin-related protein 3 (Homo sapiens) (O95633 whole entry, looked up): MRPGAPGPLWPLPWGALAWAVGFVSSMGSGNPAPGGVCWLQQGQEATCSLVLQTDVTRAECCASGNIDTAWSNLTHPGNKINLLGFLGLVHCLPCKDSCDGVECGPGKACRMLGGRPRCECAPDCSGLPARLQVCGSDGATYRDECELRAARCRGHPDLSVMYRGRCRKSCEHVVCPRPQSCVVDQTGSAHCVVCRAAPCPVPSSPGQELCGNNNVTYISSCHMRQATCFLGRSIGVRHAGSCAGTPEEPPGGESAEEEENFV

[9] = target: Dickkopf-related protein 1 (Homo sapiens) (UniProt O94907); experiment: DKK1 binders on small-molecule microarrays, primary screen, biochemical, small-molecule microarray, 635 nm fluorescence scan (AID 1106); details: DKK1 binding, higher = more signal;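 note: score merges emission near 667 nm with signal to noise over three replicate slides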
Chain of Dickkopf-related protein 1 (Homo sapiens) (O94907 whole entry, looked up): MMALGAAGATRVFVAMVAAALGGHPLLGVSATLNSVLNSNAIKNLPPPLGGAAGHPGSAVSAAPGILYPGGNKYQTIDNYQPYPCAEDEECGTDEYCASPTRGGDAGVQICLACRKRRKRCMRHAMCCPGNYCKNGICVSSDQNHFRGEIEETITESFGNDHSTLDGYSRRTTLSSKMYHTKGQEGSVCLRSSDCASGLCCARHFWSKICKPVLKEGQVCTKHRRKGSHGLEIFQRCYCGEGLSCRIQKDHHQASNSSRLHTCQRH

[10] = system: Inhibin beta A chain (activin A); experiment: INHBA (activin A) binders on microarrays, primary screen, biochemical, small-molecule microarray, 635 nm fluorescence scan (AID 1107); details: small-molecule microarray binding, higher = more signal;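 note: mouse activin A protein probed at 4.33 µg/mL on printed slides; score merges bound-protein fluorescence near 667 nm with spot signal-to-noise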

SMILES	composite z-score [1]	composite z-score [2]	composite z-score [3]	z-score [4]	composite z-score [5]	composite z-score [6]	composite z-score [7]	composite z-score [8]	composite z-score [9]	composite z-score [10]
CC(=O)OC[C@H]1O[C@H](CC=NO[C@H](C)c2cn([C@H](CO)Cc3ccccc3)nn2)C=C[C@@H]1OC(C)=O	0.95	-0.154	-0.357	0.67 (inactive)	0.945	0.926	0.569	0.995	1.43	-0.143
COC(=O)[C@H](C)NC(=O)CCC1CC(OC(=O)NCc2ccc3c(c2)OCO3)CC2(CCCC(COC(=O)NCC(c3ccccc3)c3ccccc3)O2)O1 (stereo not given in full)	0.848	-0.33	-0.845	-0.845 (inactive)	1.33	0.653	0.651	1.2	0.766	-0.473
CCCCC#C[C@@H]1C=C[C@H](Oc2cc(OC)c(OC)c(OC)c2)[C@@H](COC(=O)OCC)O1	0.589	-0.328	-0.619	-0.696 (inactive)	0.306	-0.682	0.0389	-0.203	0.514	0.444
CCOC(=O)[C@H](CC(C)C)NC(=O)CCC1CC(OC(=O)NCc2ccc3c(c2)OCO3)CC2(CCCC(COC(=O)NCc3cccc(C(F)(F)F)c3)O2)O1 (stereo not given in full)	0.15	-0.229	-0.031	-0.235 (inactive)	0.418	-0.319	0.242	0.395	0.355	0.348
O=C1C[C@@H](O)[C@@H](O)[C@@H]2[C@@H]3C(=O)N(Cc4ccccc4)C(=O)[C@@H]3CC[C@@H]12	0.463	-0.222	-0.47	0.859 (inactive)	0.807	0.863	0.506	0.888	0.59	0.11
O=C1CCCC=C1C(O)CCOC(c1ccccc1)(c1ccccc1)c1ccccc1 (stereo not given)	-0.0236	-0.231	-0.15	-0.0834 (inactive)	0.0203	-0.388	-0.0225	-0.108	0.335	0.874
CON=C(C)CCC(=O)OC[C@H]1O[C@H](c2ccccc2)C=C[C@@H]1Oc1ccc(OC)cc1	0.712	-0.174	-0.15	0.115 (inactive)	0.142	-0.496	0.213	0.189	0.474	0.854
CCOC(=O)[C@H](CC(C)C)NC(=O)CCC1CC(OC(=O)NCCc2ccc(F)cc2)CC2(CCCC(COC(=O)NCCc3ccc(Cl)cc3)O2)O1 (stereo not given in full)	0.654	-0.26	-0.681	0.0483 (inactive)	0.675	0.46	0.517	0.79	0.483	-1.71
CC(C)CCN1CCc2nc(COc3ccccc3)c3c(c2C1)CO[C@@H](C)C3	0.605	0.179	0.844	0.893 (inactive)	-0.185	-0.113	-0.0715	-0.204	-0.471	0.71
COc1ccc(O[C@@H]2[C@H](O)CO[C@@H]2C=Cc2ccccc2)cc1	0.638	-0.228	-0.256	-1.63 (inactive)	-0.0055	-0.0208	-0.169	0.367	0.148	0.448
CO[C@@H]1COC(=O)[C@@H]2CCCN2C(=O)[C@@H](C)COC(=O)CC=C[C@H]1C	0.13	-0.552	-0.522	-0.203 (inactive)	0.959	1.28	0.598	0.993	1.12	-0.282
COC(=O)CC=C[C@@H](C)[C@@H](C=NO[C@H](C)c1cn([C@@H]2COC[C@H]2O)nn1)NS(=O)(=O)c1ccc(C)cc1	0.163	-0.268	-0.57	-0.0248 (inactive)	0.43	0.427	0.59	0.746	1.07	0.216
COc1ccc(COC(=O)NN=C2C[C@@H](O)[C@@H](O)[C@@H]3[C@@H]4C(=O)N(C5CCCCC5)C(=O)[C@@H]4CC[C@H]23)cc1	-0.378	1.07	1.47	1.3 (inactive)	-0.485	-0.784	-0.575	-0.558	-1.45	0.699
CCOC(=O)[C@H](Cc1ccccc1)NC(=O)OC1CC(CCC2CC(CC)=NO2)OC2(CCCC(COC(=O)NCCC(C)C)O2)C1 (stereo not given in full)	0.328	-0.246	-0.264	0.667 (inactive)	0.848	0.207	0.0954	-0.127	0.0585	-0.415
